L major viab = reduces viability of Leishmania major promastigotes; resazurin fluorescence viability; inhibition, % at 10 µM; 200,000 compounds, 9% hits; AID 1063; in the data active = inhibition above about 50%;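 also: promastigotes grown with compound for 44 hours at 28 °C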
WT yeast gro inh = growth inhibition of WT yeast, mitochondrial fusion screen | 190,000 compounds, 2.1% hits | mitochondrial fusion phenotypic screen, WT strain | inhibition, % at 10 µM | AID 1362; in the data active = inhibition above about 58%; tested in S. cerevisiae
CHOP inh = blocks CHOP induction under ER stress; CHO-K1 CHOP-promoter luciferase, tunicamycin-induced, 15-18 h; inhibition, % at 10 µM; 220,000 compounds, 3.8% hits; AID 2732;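 active = compounds that reduced the stress-induced luciferase reporter signal by more than about 70% of percent inhibition, limit read from the data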;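 also: 0% = tunicamycin plus vehicle and 100% = wells without tunicamycin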
Arbovirus anti = antivirals against arbovirus infection; arbovirus infection cell-based antiviral screen; inhibition, % at 10 µM; 200,000 compounds, 0.37% hits; in the data active = inhibition above about 30%
Active calls of the source: *; . = not tested or not shown. An excerpt weighted towards active compounds, which were near 12% of everything screened.

SMILES	L major viab	WT yeast gro inh	CHOP inh	Arbovirus anti
O=C1CC(N(CCc2ccccc2)C(=S)Nc2cc(Cl)ccc2Cl)C(=O)N1c1c(Cl)cccc1Cl (configuration not stated)	99.2*	-5.1	19.0	-11.3
CCN(CC)S(=O)(=O)c1ccc(N2CCN(S(=O)(=O)c3ccc4c(c3)OCCO4)CC2)nc1	78.8*	-12.5	63.8	3.2
CN(C)CC/C=C1\c2ccccc2COc2ccccc21	100.0*	-24.2	-5.1	-9.9
O=C(N(c1ccccc1)c1ccccc1)N(c1ccccc1)c1ccccc1	.	.	35.8	.
N#Cc1ccccc1/C=N/Nc1nc(-c2ccccc2)c2cc(Cl)ccc2n1	3.4	-3.7	88.8*	-16.7
O=C(CN1CCN(S(=O)(=O)c2ccc3ccccc3c2)CC1)Nc1ccc2c(c1)CCC2	89.2*	6.9	55.7	-4.7
CCN1CCN(CC(=O)Nc2cc(C(F)(F)F)ccc2OCCOC)CC1	.	.	-9.4	.
Cc1ccc(C(c2c(C)n(C)n(-c3ccccc3)c2=O)c2c(C)n(C)n(-c3ccccc3)c2=O)s1	93.6*	-5.6	7.6	-28.9
CCSc1nc2ccccc2c(=O)n1-c1c(C)n(C)n(-c2ccccc2)c1=O	-6.3	-1.2	11.3	-0.6
c1ccc(-c2ccccn2)nc1	-3.1	3.2	18.6	10.4
COc1ccc(NC(=S)N(Cc2ccc(N(C)C)cc2)Cc2ccco2)cc1	38.8	11.1	6.6	6.9
COc1ccc(N2C(=O)CC(c3ccccc3)C2=O)cc1 (configuration not stated)	.	.	5.8	.
O=C(NCCCn1ccnc1)c1cc2c(s1)CCCCC2	59.9*	-14.1	32.1	4.2
Cc1ccc(-n2ncc(C(=O)Nc3ccc(Cl)cc3)c2C2CCNCC2)cc1C	98.7*	-13.4	-0.8	-27.6
CC(=O)c1ccc(OCc2ccc(Oc3c(Cl)cccc3[N+](=O)[O-])cc2)cc1	49.0	13.1	28.7	-0.1
COc1cc(C=O)ccc1OCCOCCOc1cc(C)ccc1Cl	72.7*	3.5	16.9	0.8
COc1ccc(CCNC(=O)CSc2nn(-c3ccccc3)c(=S)s2)cc1OC	13.8	-4.6	-5.0	5.1
OCCCN=c1cc(-c2ccccc2)oc2ccc(Cl)cc12	100.3*	9.4	-2.5	-32.5
CN1CCN/C1=C(/C(Cl)=C(Cl)Cl)[N+](=O)[O-]	1.6	-13.8	30.1	-3.8
Cc1c(C(c2ccc(O)cc2)c2c(C)n(C)n(-c3ccccc3)c2=O)c(=O)n(-c2ccccc2)n1C	-0.4	17.8	-4.2	3.3
Cc1onc(-c2c(F)cccc2Cl)c1C(=O)OCn1nnc2ccccc2c1=O	99.4*	-6.9	26.1	4.3
CC1=CC(C)(C)N(C(=O)C(C)N2C(=O)c3ccccc3C2=O)c2c(C)cc(C)cc21 (configuration not stated)	32.6	.	104.6*	0.5
Cc1ccc(S(=O)(=O)N2CCC(NC(=O)c3cccc(C)c3)CC2)cc1	-8.5	9.8	23.6	-1.4
CCOc1ccc(-n2c(SCc3ccc(C(=O)OC)o3)nc3c(c2=O)SCC3)cc1	83.1*	14.2	37.1	-15.0
O=C1CN(C(=O)c2ccco2)C(c2ccc(F)cc2)c2cc(Cl)ccc2N1 (configuration not stated)	33.4	.	.	.
SMILES	L major viab	WT yeast gro inh	CHOP inh	Arbovirus anti
COc1ccc(NC(=O)CN2CCN(c3ccccc3F)CC2)cc1	-4.9	-13.6	-7.2	-5.5
Cc1noc(C)c1S(=O)(=O)N1CCCC(C(=O)N2CCN(C3CCCCC3)CC2)C1 (configuration not stated)	92.7*	-4.7	5.1	-10.6
Cc1cccc(NC2=C(Cl)C(=O)OC2NC(=O)c2ccccc2)c1 (configuration not stated)	1.9	5.6	-29.0	11.2
COc1ccc(C(=O)Nc2nc(-c3ccc([N+](=O)[O-])cc3)c(-c3ccccc3)s2)cc1	68.3*	.	.	.
NC(=S)Nc1ccc(C(F)(F)F)cc1Cl	.	.	7.1	.
COCCCNCCCCOc1ccc(Br)cc1C	98.9*	31.9	17.3	-34.2
COc1ccc(S(=O)(=O)N2CCCN(CCC(=O)Nc3cccc(C(F)(F)F)c3)CC2)cc1	99.7*	-0.5	29.6	7.6
COc1ccc(C(=O)NCCN2CCOCC2)c(OC)c1OC	-5.2	7.5	1.0	4.5
CC(C)(C)C1CCc2sc(C(=O)NNC(=O)CCl)cc2C1 (configuration not stated)	38.8	41.8	-53.9	-33.3
CC1CCN(S(=O)(=O)c2cc([N+](=O)[O-])ccc2Cl)CC1	54.8*	9.1	0.6	-7.8
CC1CCCCN1S(=O)(=O)c1ccc(C(=O)Nc2nnc(-c3ccncc3)o2)cc1 (configuration not stated)	8.3	7.8	1.1	-5.3
O=C(Nc1nc(-c2ccncc2)cs1)C1c2ccccc2Oc2ccccc21	89.6*	39.1	38.5	17.2
CC(CS(=O)(=O)c1ccc2ccccc2c1)N1CCN(C2CCCCC2)CC1 (configuration not stated)	82.5*	.	.	.
CCc1cc(C(=O)OC)c(NC(=O)C2CC(=O)NN2Cc2ccccc2)s1 (configuration not stated)	99.3*	3.1	6.2	-4.7
Nc1[nH]n2c(=O)c3c(nc2c1N=Nc1ccc(Cl)cc1)CCCC3	79.0*	0.9	77.6*	-22.7
OCCN1CCN(CCOc2ccccc2-c2ccccc2)CC1	1.3	-3.3	23.2	-18.9
Cc1ccc(N(CC(O)Cn2c3ccccc3c3ccccc32)S(C)(=O)=O)c(C)c1 (configuration not stated)	-2.6	66.7*	85.2*	-7.9
O=C(O)c1ccccc1C(=O)Nc1cccc([N+](=O)[O-])c1	.	.	1.3	.
COc1ccc2[nH]c(C)c(CCNC(=S)Nc3cccc(C)c3)c2c1	19.4	7.6	-2.2	-1.9
CCOC(=O)/C=C/C(=O)OCC(=O)Nc1ccc(Cl)cn1	-1.9	1.1	-19.5	7.0
CC1CN(C(=O)c2ccccc2)C(=Nc2cccc(S(=O)(=O)N(C)C)c2)S1 (configuration not stated)	82.8*	-4.8	-4.9	10.4
COc1ccc(NC(=O)COC(=O)c2c3c(nc4ccccc24)CCCC3)cc1	94.2*	8.2	16.7	-3.2
CCN(CC)S(=O)(=O)c1ccc(N2CCOCC2)c(NC(=O)c2ccc(C#N)cc2)c1	-4.0	-13.6	-5.8	6.0
N#Cc1c(NC(=O)CSc2nnc(-c3ccccc3)o2)sc2c1CCCC2	1.7	-5.3	39.3	31.7*
O=c1c2c(n3cnnc3n1-c1ccccc1)-c1ccccc1CC21CCCC1	65.8*	1.0	56.2	4.6
SMILES	L major viab	WT yeast gro inh	CHOP inh	Arbovirus anti
CN(C)C(=O)Oc1cccc([N+](C)(C)C)c1	-6.2	-0.7	12.1	1.1
CN(Cc1ccncn1)C(=O)CC1C(=O)NCCN1Cc1cccc(Oc2ccccc2)c1 (configuration not stated)	94.7*	-6.0	6.8	-2.8
O=C(CCc1ccccc1)NC(=S)Nc1ccccc1Br	21.9	75.0*	23.9	-7.6
CCn1c(CCNC(=O)c2cccs2)n[nH]c1=S	-4.0	12.7	7.7	-13.5
CC(C)(O)C#Cc1ccc([C@@H]2C[C@H]3CN(c4ccccc4)C(=O)[C@]34CCCN24)s1	-2.0	1.4	95.3*	-20.2
Nc1c(N2CCOCC2)cc(Cl)c2nonc12	0.1	-2.4	-16.3	2.6

High-throughput results deposited in PubChem by several laboratories.
